Dicer inh: human Dicer pre-microRNA cleavage inhibition; cat-ELCCA pre-miR-21 Dicer processing, chemiluminescence; active compounds read high; z-score at 25 µM; actives 6% (n = 47,000); AID 1347074; in the data active = z-score above about 3, passing the limit was not always enough;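 note: plate controls were vehicle for no effect and no enzyme for full effect; higher signal means more uncleaved substrate so more Dicer inhibition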
* marks the source's active call; other numbers are inactive results. Only a selection was taken, and hits are over-represented in it overall.

Results for O=C1CC(c2ccccc2)CC(=O)N1c1ccc(Oc2ccc(Cl)cc2)cc1 ?
Dicer inh: -0.44

How did Cc1oc(C(=O)NC(=O)Nc2cccc(C(F)(F)F)c2)nc1-c1ccccc1 do in these assays?
Dicer inh: -0.82

How did O=C(NNC(=S)NCC1CC1)C1CC1 do in these assays?
Dicer inh: 3.4*

How did CN(C)CCN1C(=O)C(O)=C(C(=O)c2cccs2)C1c1ccncc1 (stereo not drawn) do in these assays?
Dicer inh: 4.1*

What do the screens show for `O=C(O)c1coc2c1/C(=N/N1CCCCC1)CCC2`?
Dicer inh: 0.82

How did CN1c2ccccc2C(=O)/C(=C\Nc2ccc(F)c(Cl)c2)S1(=O)=O do in these assays?
Dicer inh: -1.4

What do the screens show for `Cc1cc2ncc(-c3ccccc3)nc2cc1C`?
Dicer inh: 5.8*

What do the screens show for `O=C(Cn1nc(C(F)F)cc1C1CC1)N1CCCC1`?
Dicer inh: 3.1*

How did CCOC(=O)C(=O)Nc1nc2ccc(S(C)(=O)=O)cc2s1 do in these assays?
Dicer inh: 5.8*

How did CCOC(=O)C1=C(C)N2CCN=C2S1 do in these assays?
Dicer inh: 0.91

How did CC(C)(C)OC(=O)N1CCN(C(=O)/C=C/C(=O)O)CC1 do in these assays?
Dicer inh: -0.77

How did O=C(O)c1ccc2c(c1)C1C=CCC1C(c1ccc(Cl)cc1)N2 (stereo not drawn) do in these assays?
Dicer inh: 5.2

How did N/C(=N\S(=O)(=O)c1cc(Cl)sc1Cl)c1ccc(Cl)cc1 do in these assays?
Dicer inh: 1.4

What do the screens show for `CCOC(=O)c1ccc2c(c1)C1C=CCC1C(c1ccc(Br)cc1)N2` (stereo not drawn)?
Dicer inh: 5.6*

Results for CSc1ccc(CN2CCN(CC3CC=CCC3)CC2)cc1 (stereo not drawn) ?
Dicer inh: 1.2

Results for CCOC(=O)c1c(CSCc2ccc(Cl)cc2)oc2c(F)c(F)c(F)c(F)c12 ?
Dicer inh: 0.94

How did O=c1oc2ccccc2n1Cc1ccccc1Cl do in these assays?
Dicer inh: 4.9*

What do the screens show for `CCOC(=O)C(=O)c1csc(NC(=O)c2ccco2)n1`?
Dicer inh: 0

Results for Nc1nonc1-c1nc2ccccc2n1CC(=O)N1CCN(c2ccc(F)cc2)CC1 ?
Dicer inh: 3.4*

What do the screens show for `COc1ccccc1C1CCN(Cc2ccc(Cl)cc2Cl)CC1`?
Dicer inh: -0.25

What do the screens show for `Clc1ccc(OCc2nn3c(Cc4ccccc4)nnc3s2)cc1`?
Dicer inh: -1.8

How did CC(C)C(=O)Oc1ccc2c(=O)c(Oc3ccc(C(C)(C)C)cc3)coc2c1 do in these assays?
Dicer inh: 10

How did O=S(=O)(c1cc(C(F)(F)F)ccn1)c1cccs1 do in these assays?
Dicer inh: 0.49

How did CC(=O)C(C)(C)OC(=O)N1CCSCC1 do in these assays?
Dicer inh: 0.4

How did N#C/C(=C\Nc1nccs1)S(=O)(=O)c1ccc(Cl)cc1 do in these assays?
Dicer inh: -1.8

How did Cc1c(N2C(=O)c3cccc4cccc(c34)C2=O)c(=O)n(-c2ccccc2)n1C do in these assays?
Dicer inh: 4.4*

Results for Cc1cccc(C(=O)/C=C\Nc2ccc(Cl)cn2)c1 ?
Dicer inh: -0.04

What do the screens show for `Cc1cc(C)c2c(c1)-c1cc(C)nn1C(c1ccc(C(=O)O)cc1)N2` (stereo not drawn)?
Dicer inh: -2.7

Results for COc1ccc(CN=C(C)C2CCOC2=O)cc1 (stereo not drawn) ?
Dicer inh: -1.5

Results for N#Cc1ccccc1NS(=O)(=O)c1cccs1 ?
Dicer inh: -0.84

Results for CC1=C(C(=O)OC(C)C)C(c2ccc(O)cc2)n2c(nc3ccccc32)N1 (stereo not drawn) ?
Dicer inh: 0.06

What do the screens show for `OC1CC(c2ccccc2)NC2(CCCC2)C1` (stereo not drawn)?
Dicer inh: -0.74

What do the screens show for `Cc1ccc(-c2sc(N)nc2-c2ccc(Cl)cc2)cc1`?
Dicer inh: 1.3

What do the screens show for `Cc1ccc(NC(=S)Nc2ccc(C)cc2C)c(C)c1`?
Dicer inh: 0.92

Results for CSc1nc2c(c(=O)n1C)C1(CCCCC1)Cc1ccccc1-2 ?
Dicer inh: -0.36

How did O=C1CC(C(F)(F)F)=Nc2ccccc2N1 do in these assays?
Dicer inh: 0.7

How did Cc1ccc2oc(C(=O)O)cc(=O)c2c1 do in these assays?
Dicer inh: 2.5

How did COc1ccc(O)c(C2=NN3C(C2)c2ccccc2OC3c2ccc(O)c(OC)c2)c1 (stereo not drawn) do in these assays?
Dicer inh: 2.6

What do the screens show for `COc1ccc(NC(=O)CC(C)(C)CC(=O)O)cc1OC`?
Dicer inh: -2.9

Results for Cc1c(N)cccc1-c1nc2ccccc2o1 ?
Dicer inh: 0.93

Results for Cc1occc1C(=O)Nc1ccc(N(C)C)cc1 ?
Dicer inh: 0.12

How did CN(NC(=O)c1ccccc1Cl)c1cccc(F)c1C#N do in these assays?
Dicer inh: -0.07

Results for Cc1nnc(SCC(=O)Nc2ncc3c(n2)CC(c2ccco2)CC3=O)s1 (stereo not drawn) ?
Dicer inh: 2.8

Results for Cn1cnc([N+](=O)[O-])c1N1CCC(C(N)=O)CC1 ?
Dicer inh: -1.6

How did CNC(=S)N/N=C/c1ccccc1O do in these assays?
Dicer inh: 1.4

Results for Cc1ccc(-c2nnc(-c3ccc(C)cc3)o2)cc1 ?
Dicer inh: 5.1*

Results for COc1ccc(S(=O)(=O)N=S2CCN(c3ncc(C(F)(F)F)cc3Cl)CC2)cc1 ?
Dicer inh: -0.86

What do the screens show for `NCC(c1ccccc1)c1ccc2c(c1)OCCO2` (stereo not drawn)?
Dicer inh: -0.74

Results for CC(C)c1ccc(NC2(C#N)CCCCC2)cc1 ?
Dicer inh: 1.4

How did O=C(/C=C1/NCCS1)c1ccc(Cl)cc1 do in these assays?
Dicer inh: 3.8*

Results for c1ccc(-c2nc(N3CCOCC3)c3ccccc3n2)cc1 ?
Dicer inh: 7

Results for O=S(=O)(Nc1ncccc1OCc1ccc(Cl)c(Cl)c1)c1ccc(Cl)cc1 ?
Dicer inh: 0.8

Results for Cc1ccc(NC(=S)Nc2ccc(C)c(C)c2)cc1C ?
Dicer inh: -0.26

Results for COc1ccc(Br)cc1C1C(C(=O)OC2CCCCC2)=C(C)NC2=C1C(=O)CCC2 (stereo not drawn) ?
Dicer inh: 2.8

How did CCSc1nnc2[nH]c(=O)cc(N)n12 do in these assays?
Dicer inh: 2.5

Results for Oc1ccc(Cl)cc1Sc1cc(Cl)ccc1O ?
Dicer inh: 3.2*

What do the screens show for `Nc1ccc2nc(/C=C/c3ccccc3)[nH]c2c1`?
Dicer inh: 3.2*

How did COc1ccc(Oc2coc3cc(OC(=O)c4cccs4)ccc3c2=O)cc1 do in these assays?
Dicer inh: 1.3

How did CN(C1=NS(=O)(=O)c2ccccc21)c1ccccc1C(=O)O do in these assays?
Dicer inh: 2

High-throughput results deposited in PubChem by Center for Chemical Genomics, University of Michigan.
